These results are taken from ChEMBL document CHEMBL1961873, “Compounds: GSK PKIS; Assays: Nanosyn kinase panel” (2012).

SMILES strings stand for the structures.

In test [1] the target is T1, Serine/threonine-protein kinase D2 (Homo sapiens) (UniProt Q9BZL6).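 Also: mean value of PRKD2 inhibition, from the GSK PKIS screening panel.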
T1 sequence (whole entry): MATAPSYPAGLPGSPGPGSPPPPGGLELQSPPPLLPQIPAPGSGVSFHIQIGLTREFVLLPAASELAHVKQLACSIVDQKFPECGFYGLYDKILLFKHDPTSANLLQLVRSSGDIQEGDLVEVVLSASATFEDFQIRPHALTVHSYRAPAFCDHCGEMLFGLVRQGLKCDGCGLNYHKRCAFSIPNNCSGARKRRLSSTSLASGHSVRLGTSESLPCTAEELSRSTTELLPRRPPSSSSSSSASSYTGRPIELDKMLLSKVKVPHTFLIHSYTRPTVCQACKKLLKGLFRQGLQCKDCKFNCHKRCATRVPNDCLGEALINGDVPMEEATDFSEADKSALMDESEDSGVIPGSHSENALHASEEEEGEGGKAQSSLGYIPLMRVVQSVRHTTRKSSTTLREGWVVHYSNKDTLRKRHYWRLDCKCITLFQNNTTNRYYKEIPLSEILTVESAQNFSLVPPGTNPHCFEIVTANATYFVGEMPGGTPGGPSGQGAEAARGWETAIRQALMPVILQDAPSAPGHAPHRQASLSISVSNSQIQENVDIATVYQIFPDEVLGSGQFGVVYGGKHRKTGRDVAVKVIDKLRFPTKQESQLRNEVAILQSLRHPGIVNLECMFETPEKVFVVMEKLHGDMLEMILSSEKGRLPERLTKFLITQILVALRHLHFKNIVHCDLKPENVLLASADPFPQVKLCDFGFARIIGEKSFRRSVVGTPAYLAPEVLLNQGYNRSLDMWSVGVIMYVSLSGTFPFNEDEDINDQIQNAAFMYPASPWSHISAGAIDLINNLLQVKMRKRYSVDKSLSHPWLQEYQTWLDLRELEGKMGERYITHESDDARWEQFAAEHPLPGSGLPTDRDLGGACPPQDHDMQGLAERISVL
To be noted: at 1 µM.

For test [2], the target named is T2, Serine/threonine-protein kinase D3 (Homo sapiens) (UniProt O94806).
T2 sequence (whole entry): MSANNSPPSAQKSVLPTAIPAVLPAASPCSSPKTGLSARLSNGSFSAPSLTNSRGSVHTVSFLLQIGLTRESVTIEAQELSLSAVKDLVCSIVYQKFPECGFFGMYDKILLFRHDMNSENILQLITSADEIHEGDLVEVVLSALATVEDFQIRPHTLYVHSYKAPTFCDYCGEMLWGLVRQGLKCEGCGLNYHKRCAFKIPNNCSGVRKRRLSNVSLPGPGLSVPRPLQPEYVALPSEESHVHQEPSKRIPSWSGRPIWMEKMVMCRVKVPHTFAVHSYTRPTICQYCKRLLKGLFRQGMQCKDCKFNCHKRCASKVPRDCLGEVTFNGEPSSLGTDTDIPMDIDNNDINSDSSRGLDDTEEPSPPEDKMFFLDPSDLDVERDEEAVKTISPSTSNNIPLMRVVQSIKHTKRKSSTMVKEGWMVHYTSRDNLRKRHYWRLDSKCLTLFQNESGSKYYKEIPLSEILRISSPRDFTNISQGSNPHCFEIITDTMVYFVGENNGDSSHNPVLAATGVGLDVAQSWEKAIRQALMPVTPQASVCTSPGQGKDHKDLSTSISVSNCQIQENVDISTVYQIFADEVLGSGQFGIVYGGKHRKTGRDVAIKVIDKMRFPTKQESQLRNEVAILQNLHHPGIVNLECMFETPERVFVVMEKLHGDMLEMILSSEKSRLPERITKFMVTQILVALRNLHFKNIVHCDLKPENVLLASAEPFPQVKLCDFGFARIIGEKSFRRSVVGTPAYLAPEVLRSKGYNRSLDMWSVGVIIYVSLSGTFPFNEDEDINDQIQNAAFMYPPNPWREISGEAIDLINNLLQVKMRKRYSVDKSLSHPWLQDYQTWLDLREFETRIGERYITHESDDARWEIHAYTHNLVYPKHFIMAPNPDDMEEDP
To be noted: at 0.1 µM.

For test [3], the target named is T2, Serine/threonine-protein kinase D3 (Homo sapiens). Particulars: at 1 µM.
For test [4], the target named is T3, cGMP-dependent protein kinase 1 (Homo sapiens) (UniProt Q13976).
T3 sequence (whole entry): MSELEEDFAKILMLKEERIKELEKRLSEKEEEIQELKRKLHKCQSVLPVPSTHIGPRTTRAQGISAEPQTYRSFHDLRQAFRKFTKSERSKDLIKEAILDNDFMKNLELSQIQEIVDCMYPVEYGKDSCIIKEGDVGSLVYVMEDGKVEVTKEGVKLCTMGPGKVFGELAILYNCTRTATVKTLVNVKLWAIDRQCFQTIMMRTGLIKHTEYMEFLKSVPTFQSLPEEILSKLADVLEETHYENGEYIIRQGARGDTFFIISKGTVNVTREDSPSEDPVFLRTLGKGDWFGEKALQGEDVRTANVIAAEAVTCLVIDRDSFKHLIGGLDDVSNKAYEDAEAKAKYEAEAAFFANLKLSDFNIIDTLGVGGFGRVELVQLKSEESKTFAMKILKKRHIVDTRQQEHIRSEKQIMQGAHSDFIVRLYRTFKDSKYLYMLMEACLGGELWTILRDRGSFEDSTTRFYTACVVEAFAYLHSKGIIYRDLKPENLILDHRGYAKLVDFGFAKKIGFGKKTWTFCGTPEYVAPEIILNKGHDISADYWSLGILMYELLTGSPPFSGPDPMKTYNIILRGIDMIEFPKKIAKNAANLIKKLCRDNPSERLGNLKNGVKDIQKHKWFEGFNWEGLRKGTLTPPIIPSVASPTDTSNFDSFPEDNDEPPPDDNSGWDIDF
To be noted: at 0.1 µM.

In test [5] the target is T3, cGMP-dependent protein kinase 1 (Homo sapiens). To be noted: at 1 µM.
Test [6] has as its target T4, cGMP-dependent protein kinase 2 (Homo sapiens) (UniProt Q13237).
T4 sequence (whole entry): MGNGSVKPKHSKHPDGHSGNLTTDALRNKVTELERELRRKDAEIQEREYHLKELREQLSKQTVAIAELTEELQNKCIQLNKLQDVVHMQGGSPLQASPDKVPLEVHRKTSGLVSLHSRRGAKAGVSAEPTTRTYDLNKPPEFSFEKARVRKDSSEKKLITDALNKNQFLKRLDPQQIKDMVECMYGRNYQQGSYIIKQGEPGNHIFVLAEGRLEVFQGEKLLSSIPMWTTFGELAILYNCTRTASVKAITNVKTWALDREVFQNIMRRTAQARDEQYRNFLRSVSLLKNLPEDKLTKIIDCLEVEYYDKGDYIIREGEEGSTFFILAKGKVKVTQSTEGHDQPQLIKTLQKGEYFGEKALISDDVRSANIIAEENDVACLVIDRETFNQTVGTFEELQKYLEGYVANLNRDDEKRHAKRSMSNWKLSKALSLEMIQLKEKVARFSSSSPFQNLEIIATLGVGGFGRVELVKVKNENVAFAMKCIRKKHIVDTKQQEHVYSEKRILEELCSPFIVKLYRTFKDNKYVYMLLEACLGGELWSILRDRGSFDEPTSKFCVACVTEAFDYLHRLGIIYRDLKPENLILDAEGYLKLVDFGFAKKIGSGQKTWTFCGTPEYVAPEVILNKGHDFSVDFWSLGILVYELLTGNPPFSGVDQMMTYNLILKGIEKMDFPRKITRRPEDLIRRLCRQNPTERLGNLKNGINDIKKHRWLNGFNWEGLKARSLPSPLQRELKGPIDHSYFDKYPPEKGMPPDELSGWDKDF
To be noted: at 0.1 µM.

Test [7] has as its target T4, cGMP-dependent protein kinase 2 (Homo sapiens). To be noted: at 1 µM.
The target in test [8] is T5, cAMP-dependent protein kinase catalytic subunit PRKX (Homo sapiens) (UniProt P51817).
T5 sequence (whole entry): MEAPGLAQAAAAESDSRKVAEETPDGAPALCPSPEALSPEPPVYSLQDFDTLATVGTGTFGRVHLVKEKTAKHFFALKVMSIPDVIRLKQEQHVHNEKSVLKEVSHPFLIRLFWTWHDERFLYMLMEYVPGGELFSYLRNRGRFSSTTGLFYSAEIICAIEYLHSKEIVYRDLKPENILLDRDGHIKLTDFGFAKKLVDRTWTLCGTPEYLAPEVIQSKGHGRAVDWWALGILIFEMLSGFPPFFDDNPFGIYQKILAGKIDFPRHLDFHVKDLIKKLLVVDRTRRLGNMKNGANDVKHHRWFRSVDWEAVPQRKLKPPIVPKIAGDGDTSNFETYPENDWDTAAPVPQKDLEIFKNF
Particulars: at 0.1 µM.

Test [9] has as its target T5, cAMP-dependent protein kinase catalytic subunit PRKX (Homo sapiens). To be noted: at 1 µM.
Test [10] addresses Rho-associated protein kinase 1 (Homo sapiens) (UniProt Q13464). To be noted: at 0.1 µM.
Test [11] shares this target. To be noted: at 1 µM.
The target in test [12] is Rho-associated protein kinase 2 (Homo sapiens) (UniProt O75116). To be noted: at 0.1 µM.
Test [13] shares this target. Particulars: at 1 µM.
Test [14] concerns the target Ribosomal protein S6 kinase alpha-1 (Homo sapiens) (UniProt Q15418). To be noted: at 0.1 µM.
Test [15] shares this target. To be noted: at 1 µM.
The target of test [16] is Ribosomal protein S6 kinase alpha-3 (Homo sapiens) (UniProt P51812). To be noted: at 0.1 µM.
Test [17] has the same target. To be noted: at 1 µM.
Test [18] has as its target Ribosomal protein S6 kinase alpha-2 (Homo sapiens) (UniProt Q15349). To be noted: at 0.1 µM.
Test [19] has the same target. To be noted: at 1 µM.
The target of test [20] is Ribosomal protein S6 kinase alpha-6 (Homo sapiens) (UniProt Q9UK32). Particulars: at 0.1 µM.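 Also: reported value is the mean inhibition of RSK4, from the GSK PKIS kinase inhibitor screen.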
Ribosomal protein S6 kinase alpha-6 (Homo sapiens), sequence (Q9UK32 whole entry): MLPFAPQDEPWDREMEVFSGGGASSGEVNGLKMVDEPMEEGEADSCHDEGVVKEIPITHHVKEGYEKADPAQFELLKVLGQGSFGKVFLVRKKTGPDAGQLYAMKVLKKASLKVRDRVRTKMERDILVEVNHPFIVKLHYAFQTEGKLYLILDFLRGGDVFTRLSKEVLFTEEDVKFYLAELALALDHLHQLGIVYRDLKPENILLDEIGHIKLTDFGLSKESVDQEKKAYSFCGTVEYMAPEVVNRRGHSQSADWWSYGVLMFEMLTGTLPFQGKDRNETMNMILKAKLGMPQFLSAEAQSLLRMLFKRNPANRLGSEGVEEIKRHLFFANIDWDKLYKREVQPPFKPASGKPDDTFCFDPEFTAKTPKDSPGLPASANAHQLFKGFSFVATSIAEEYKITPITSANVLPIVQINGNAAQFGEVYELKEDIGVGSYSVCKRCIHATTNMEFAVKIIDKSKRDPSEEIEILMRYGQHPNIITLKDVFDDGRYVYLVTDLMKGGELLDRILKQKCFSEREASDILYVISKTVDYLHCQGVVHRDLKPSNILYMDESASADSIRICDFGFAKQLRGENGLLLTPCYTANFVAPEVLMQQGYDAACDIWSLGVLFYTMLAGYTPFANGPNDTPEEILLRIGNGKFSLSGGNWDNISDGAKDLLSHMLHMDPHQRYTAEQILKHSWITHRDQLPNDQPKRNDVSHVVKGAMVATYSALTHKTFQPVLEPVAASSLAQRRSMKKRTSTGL

Rho-associated protein kinase 1 (Homo sapiens), sequence (Q13464 2-1354 limits assumed): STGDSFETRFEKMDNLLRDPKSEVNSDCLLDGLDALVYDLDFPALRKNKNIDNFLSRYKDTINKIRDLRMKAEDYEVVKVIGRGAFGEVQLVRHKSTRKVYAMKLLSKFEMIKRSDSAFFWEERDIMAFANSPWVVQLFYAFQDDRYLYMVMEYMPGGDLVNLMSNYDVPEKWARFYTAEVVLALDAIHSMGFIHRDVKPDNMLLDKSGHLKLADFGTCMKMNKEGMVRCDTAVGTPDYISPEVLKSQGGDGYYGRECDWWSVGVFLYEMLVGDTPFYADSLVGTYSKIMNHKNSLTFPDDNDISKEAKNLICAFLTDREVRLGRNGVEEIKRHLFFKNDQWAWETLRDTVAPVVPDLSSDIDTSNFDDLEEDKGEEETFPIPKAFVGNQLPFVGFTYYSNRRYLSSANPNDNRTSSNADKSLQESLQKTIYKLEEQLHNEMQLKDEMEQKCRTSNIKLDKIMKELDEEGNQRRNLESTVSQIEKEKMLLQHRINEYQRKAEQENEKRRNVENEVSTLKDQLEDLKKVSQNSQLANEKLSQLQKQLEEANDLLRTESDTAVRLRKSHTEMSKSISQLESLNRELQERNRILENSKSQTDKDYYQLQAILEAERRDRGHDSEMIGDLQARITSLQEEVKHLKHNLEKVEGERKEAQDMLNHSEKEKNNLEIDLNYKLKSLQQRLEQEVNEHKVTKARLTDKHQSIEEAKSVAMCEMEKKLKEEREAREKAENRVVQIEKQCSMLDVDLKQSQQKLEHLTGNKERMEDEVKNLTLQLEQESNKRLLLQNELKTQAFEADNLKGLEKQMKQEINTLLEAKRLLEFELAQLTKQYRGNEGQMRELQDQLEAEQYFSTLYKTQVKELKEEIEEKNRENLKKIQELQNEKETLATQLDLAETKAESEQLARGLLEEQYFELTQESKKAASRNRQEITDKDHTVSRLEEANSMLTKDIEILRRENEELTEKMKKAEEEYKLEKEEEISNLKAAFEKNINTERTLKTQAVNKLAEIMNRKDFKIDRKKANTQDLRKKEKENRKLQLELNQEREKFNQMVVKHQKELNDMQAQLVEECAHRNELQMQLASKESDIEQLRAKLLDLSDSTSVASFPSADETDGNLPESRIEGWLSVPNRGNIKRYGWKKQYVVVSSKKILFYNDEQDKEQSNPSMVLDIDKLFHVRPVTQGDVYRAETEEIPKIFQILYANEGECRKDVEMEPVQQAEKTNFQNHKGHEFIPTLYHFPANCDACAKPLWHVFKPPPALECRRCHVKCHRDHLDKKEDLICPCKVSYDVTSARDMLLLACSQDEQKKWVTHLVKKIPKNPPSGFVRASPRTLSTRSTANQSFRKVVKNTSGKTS
Ribosomal protein S6 kinase alpha-1 (Homo sapiens), sequence (Q15418 whole entry): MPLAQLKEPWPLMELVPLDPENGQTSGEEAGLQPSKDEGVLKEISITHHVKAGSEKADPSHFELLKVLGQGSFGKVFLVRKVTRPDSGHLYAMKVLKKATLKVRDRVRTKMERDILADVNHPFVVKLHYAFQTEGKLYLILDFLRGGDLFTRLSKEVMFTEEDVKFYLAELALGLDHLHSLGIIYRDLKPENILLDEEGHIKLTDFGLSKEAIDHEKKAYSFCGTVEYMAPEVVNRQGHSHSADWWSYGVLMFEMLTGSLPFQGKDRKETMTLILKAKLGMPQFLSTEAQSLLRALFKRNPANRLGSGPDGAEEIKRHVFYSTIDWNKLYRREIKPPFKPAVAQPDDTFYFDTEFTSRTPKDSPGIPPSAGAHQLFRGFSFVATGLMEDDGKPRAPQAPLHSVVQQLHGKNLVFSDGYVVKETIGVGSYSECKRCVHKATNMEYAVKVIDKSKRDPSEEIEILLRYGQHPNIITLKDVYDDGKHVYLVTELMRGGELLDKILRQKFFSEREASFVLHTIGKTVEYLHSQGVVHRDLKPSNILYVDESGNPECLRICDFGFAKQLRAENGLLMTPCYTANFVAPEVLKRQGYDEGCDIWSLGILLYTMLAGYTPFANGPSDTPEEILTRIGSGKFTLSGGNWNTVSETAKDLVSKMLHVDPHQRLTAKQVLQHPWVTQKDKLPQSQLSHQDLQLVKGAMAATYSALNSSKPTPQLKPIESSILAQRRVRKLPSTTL
Rho-associated protein kinase 2 (Homo sapiens), sequence (O75116 whole entry, looked up): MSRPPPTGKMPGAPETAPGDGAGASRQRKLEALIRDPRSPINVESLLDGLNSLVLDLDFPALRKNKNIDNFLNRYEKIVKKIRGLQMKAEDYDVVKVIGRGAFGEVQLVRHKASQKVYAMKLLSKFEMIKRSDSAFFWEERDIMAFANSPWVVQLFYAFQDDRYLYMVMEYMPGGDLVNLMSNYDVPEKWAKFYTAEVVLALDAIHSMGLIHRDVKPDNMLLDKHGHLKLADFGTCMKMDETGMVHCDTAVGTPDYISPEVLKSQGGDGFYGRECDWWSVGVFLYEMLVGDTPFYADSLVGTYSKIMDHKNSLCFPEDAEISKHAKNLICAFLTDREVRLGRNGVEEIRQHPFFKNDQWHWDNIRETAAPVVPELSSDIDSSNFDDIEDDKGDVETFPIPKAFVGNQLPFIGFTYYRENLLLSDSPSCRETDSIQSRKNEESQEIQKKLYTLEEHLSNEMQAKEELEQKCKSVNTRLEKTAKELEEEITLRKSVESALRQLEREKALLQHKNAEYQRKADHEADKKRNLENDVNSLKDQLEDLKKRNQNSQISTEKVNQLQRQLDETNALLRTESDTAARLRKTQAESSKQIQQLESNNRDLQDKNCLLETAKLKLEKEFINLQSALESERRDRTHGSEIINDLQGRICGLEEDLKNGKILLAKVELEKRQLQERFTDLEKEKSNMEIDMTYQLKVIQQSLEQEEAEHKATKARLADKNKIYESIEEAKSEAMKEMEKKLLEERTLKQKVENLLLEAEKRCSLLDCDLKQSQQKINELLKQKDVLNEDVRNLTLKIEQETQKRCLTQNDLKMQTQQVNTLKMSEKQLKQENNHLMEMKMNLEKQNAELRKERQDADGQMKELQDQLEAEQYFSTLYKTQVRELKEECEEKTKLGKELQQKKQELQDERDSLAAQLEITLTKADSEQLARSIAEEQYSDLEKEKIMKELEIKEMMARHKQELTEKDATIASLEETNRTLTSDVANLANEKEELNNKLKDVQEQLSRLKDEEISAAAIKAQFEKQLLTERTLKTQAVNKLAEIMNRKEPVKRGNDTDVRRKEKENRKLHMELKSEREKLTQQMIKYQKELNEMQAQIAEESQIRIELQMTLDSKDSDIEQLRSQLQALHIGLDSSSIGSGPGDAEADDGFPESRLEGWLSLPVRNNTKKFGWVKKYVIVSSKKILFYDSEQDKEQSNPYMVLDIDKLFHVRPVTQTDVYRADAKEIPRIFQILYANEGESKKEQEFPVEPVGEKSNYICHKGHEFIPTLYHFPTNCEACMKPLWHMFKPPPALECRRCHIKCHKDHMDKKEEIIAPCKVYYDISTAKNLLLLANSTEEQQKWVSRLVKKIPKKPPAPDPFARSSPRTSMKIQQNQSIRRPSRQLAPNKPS
Ribosomal protein S6 kinase alpha-2 (Homo sapiens), sequence (Q15349 whole entry): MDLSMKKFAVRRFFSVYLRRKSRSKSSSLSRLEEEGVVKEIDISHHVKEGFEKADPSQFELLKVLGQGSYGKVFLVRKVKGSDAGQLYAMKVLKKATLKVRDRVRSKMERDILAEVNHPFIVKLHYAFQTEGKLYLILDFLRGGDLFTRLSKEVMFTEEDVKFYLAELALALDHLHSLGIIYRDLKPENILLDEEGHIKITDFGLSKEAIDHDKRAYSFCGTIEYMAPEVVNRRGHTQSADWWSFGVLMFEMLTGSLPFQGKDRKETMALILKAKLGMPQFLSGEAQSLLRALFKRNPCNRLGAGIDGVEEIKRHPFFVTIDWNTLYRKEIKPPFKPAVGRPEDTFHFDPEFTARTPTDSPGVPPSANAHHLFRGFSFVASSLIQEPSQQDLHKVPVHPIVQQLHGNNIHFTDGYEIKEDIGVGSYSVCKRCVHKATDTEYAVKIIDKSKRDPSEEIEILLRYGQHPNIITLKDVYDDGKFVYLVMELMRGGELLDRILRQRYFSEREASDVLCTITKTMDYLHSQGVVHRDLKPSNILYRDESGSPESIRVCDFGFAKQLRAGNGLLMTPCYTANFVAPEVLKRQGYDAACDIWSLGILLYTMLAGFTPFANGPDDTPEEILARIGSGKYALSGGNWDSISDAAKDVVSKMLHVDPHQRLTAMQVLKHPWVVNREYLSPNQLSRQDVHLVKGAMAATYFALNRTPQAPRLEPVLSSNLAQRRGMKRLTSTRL

Consider `CS(=O)(=O)CCNCc1nc(-c2ccc3ncnc(Nc4ccc(F)c(Cl)c4)c3c2)cs1`, for which the inhibition – broadly, the drop in the measured response relative to a control, in per cent – in [1] amounted to 2.87%; in test [2] it was 1.23%; in [3], 1.58%; in [4], 1.73%; in test [5], 3.32%; in test [6], 0.95%. Moreover, the inhibition was 2.67% in [7]; 0.91% in [8]; 1.76% in test [9]; 1.23% in test [10]; 2.92% in [11]; 2.45% in test [12]. Besides, the inhibition in [13] is 5.8%; in [14], 1.4%; in test [15], 3.63%; in test [16] it was 1.07%; in test [17], 2.43%; in test [18] it was -0.57%. For the same compound, the results for the inhibition in test [19] and in [20] were 0.84% and 0.69%, respectively.
On to `COc1cc2ncn(-c3cc(OCc4ccccc4Cl)c(C(N)=O)s3)c2cc1OC`, for which the inhibition in [1] was 1.64%; in test [2], 0.33%; in test [3] it was 0.33%; in test [4], 1.08%; in test [5] it was 3.55%; in test [6], 0.53%. In addition, the inhibition in test [7] is 1.84%; in test [8], -0.05%; in test [9], -3.1%; in test [10], -0.3%; in test [11], 0.6%; in test [12], -0.16%. Also, the inhibition in test [13] was determined as 2.11%; in [14] it was 0.91%; in test [15], 3.5%; in test [16] it was 0.95%; in [17], 7.69%; in test [18], 1.46%. Besides, the inhibition was determined as 8.47% in test [19] and 2.26% in [20].
For `COC(=O)Nc1nc2cc(Oc3ccc(NC(=O)Nc4cccc(C(=O)O)c4)cc3)ccc2[nH]1`, the inhibition in test [1] was -1.55%; in test [2] it was -2.32%; in [3] it was -3.85%; in test [4] it was -0.28%; in test [5], 2.77%; in test [6], 1.1%. In addition, the inhibition came to 0.86% in test [7]; 0.76% in test [8]; 1.8% in test [9]; 0.24% in [10]; 1.55% in [11]; 2.14% in test [12]. Moreover, the inhibition in test [13] came out at 5.7%; in test [14], 1.21%; in test [15] it was 2.55%; in test [16], 1.11%; in test [17], 1.31%; in test [18] it was 0.86%. Besides, the values for the inhibition in [19] and in test [20] were 2% and 0.08%, respectively.
